Only some compounds are listed: those with a hit (about 3.4% of all), similar ones and a draw of the others.
GPR151 activ – human GPR151 activation; Q8TDV0; PathHunter beta-arrestin GPR151 cells, luminescence; activation, % at 11.2 µM; 1% of 650,000 active; AID 1508602; in the data active = activation above about 4.9%;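 also: 0% = median of compound wells and 100% = cells with positive control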
MITF inh – inhibitors of human MITF; 0.91% of 650,000 active; AlphaScreen MITF homodimerization, bead proximity signal; AID 1259374; inhibition, % at 2.6 µM; O75030; in the data active = inhibition above about 50%;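 also: 0% = vehicle wells with protein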
FBW7 activator – activators of human E3 ligase FBW7 | Q969H0 | AlphaScreen FBW7–phospho-cyclin E peptide binding, activator screen | normalized activity (activation), % at 26.1 µM | 0.13% of 650,000 active; in the data active = normalized activity above about 1.9%;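 also: purified mutant Fbw7 with reduced substrate affinity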
Target sequence (Q969H0 whole entry, looked up): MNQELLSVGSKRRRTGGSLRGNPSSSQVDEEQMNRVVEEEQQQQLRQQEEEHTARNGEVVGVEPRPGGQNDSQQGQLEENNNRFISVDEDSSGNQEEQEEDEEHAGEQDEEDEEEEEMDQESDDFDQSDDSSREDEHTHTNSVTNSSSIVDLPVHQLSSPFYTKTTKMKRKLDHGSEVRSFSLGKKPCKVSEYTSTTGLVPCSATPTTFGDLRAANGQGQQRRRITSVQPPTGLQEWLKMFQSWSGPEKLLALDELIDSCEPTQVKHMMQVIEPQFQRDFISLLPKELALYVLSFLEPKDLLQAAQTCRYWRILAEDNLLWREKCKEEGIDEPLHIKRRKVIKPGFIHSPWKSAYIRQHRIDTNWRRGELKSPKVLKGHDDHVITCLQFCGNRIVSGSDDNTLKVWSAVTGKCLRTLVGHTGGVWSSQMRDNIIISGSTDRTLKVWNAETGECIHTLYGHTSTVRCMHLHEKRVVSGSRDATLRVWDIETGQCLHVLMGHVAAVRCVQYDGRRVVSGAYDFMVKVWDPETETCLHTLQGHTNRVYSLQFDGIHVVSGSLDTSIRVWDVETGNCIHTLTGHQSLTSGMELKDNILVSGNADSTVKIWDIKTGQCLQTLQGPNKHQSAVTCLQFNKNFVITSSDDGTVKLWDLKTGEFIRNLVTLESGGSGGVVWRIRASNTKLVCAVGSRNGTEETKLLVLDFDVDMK
TEAD-YAP block – TEAD-YAP interaction inhibition | inhibition, % at 9.12 µM | HEK-TIYL cells, TEAD-Gal4/YAP UAS-luciferase luminescence | 1.4% of 640,000 active; in the data active = inhibition above about 32%;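 also: 0% = median of test compound wells and 100% = reference inhibitor wells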
An asterisk follows results filed as active.

What do the screens show for `COc1ccc(/C=C2/C(=O)ON=C2c2ccccc2)cc1`?
GPR151 activ: 1; MITF inh: 50; FBW7 activator: 0; TEAD-YAP block: -21

How did CC(C)(C)c1ccc(C2CC2C(=O)N/N=C\c2ccc[nH]2)cc1 (configuration not stated) do in these assays?
GPR151 activ: 0; MITF inh: 5; FBW7 activator: 0; TEAD-YAP block: 91*

What do the screens show for `Nc1ncnc(N2CCCC2)c1[N+](=O)[O-]`?
GPR151 activ: 3; MITF inh: 5; FBW7 activator: 0; TEAD-YAP block: 33*

How did Cc1ccc(-n2ncc3c(=O)n(CC(=O)NC4CC4)cnc32)cc1 do in these assays?
GPR151 activ: 1; MITF inh: 15; FBW7 activator: 0; TEAD-YAP block: -5

What do the screens show for `CC(=O)Oc1ccc(C(=O)N2CCC(C)CC2)cc1`?
GPR151 activ: 1; MITF inh: 18; FBW7 activator: 0; TEAD-YAP block: -9

What do the screens show for `CCOCCOC(=O)C1=C(C)NC2=C(C(=O)CC(c3ccc(Cl)cc3)C2)C1c1ccc(O)cc1` (configuration not stated)?
GPR151 activ: -1; MITF inh: 17; FBW7 activator: 0; TEAD-YAP block: 6

What do the screens show for `CCOc1ccc(N2C(=O)C3C4C=CC(C4=C(C)C)C3C2=O)cc1` (configuration not stated)?
GPR151 activ: 0; MITF inh: 4; FBW7 activator: 0; TEAD-YAP block: 4

How did CCc1ccc(CN2CCC3(CCC(CNC(=O)C(C)C)O3)CC2)cc1 (configuration not stated) do in these assays?
GPR151 activ: 0; MITF inh: -4; FBW7 activator: 0; TEAD-YAP block: -6

What do the screens show for `Cc1ncn(-c2ccc(Nc3nccc(-c4ccc(N5CCCC(CO)C5)c(C#N)c4)n3)cc2)n1` (configuration not stated)?
GPR151 activ: 3; MITF inh: 9; FBW7 activator: 0; TEAD-YAP block: 46*

Results for Cc1cccc(-n2nnnc2Sc2ccc([N+](=O)[O-])c3cnccc23)c1 ?
GPR151 activ: 3; MITF inh: 6; FBW7 activator: 0; TEAD-YAP block: 46*

How did Cc1ncn(-c2ccc(Nc3ncc4cccc(-c5cccc(N6CCOCC6)c5)c4n3)cc2)n1 do in these assays?
GPR151 activ: 0; MITF inh: 16; FBW7 activator: 0; TEAD-YAP block: 39*

Results for CC(=O)N(c1cccc(C)c1)c1nc(CSc2n[nH]c(N)n2)cs1 ?
GPR151 activ: 0; MITF inh: 6; FBW7 activator: 0; TEAD-YAP block: -10

Results for O=C(N/N=C/c1ccc(-c2ccccc2Cl)o1)c1ccccn1 ?
GPR151 activ: -2; MITF inh: -31; FBW7 activator: 0; TEAD-YAP block: -29

Results for O=C(O)c1c(O)c2ccccc2[nH]c1=O ?
GPR151 activ: -1; MITF inh: 9; FBW7 activator: 0; TEAD-YAP block: 3

What do the screens show for `CCCOc1ccc(C2NC(=O)NC(C)=C2C(=O)OCc2ccc3c(c2)OCO3)cc1` (configuration not stated)?
GPR151 activ: 2; MITF inh: -11; FBW7 activator: 0; TEAD-YAP block: 55*

How did COc1ccccc1NC(=O)Cn1c(C)nc2ccccc21 do in these assays?
GPR151 activ: 1; MITF inh: 6; FBW7 activator: 0; TEAD-YAP block: 35*

Results for O=C(N/N=C\c1cccc([N+](=O)[O-])c1O)c1cnccn1 ?
GPR151 activ: 1; MITF inh: 77*; FBW7 activator: -1; TEAD-YAP block: -7

What do the screens show for `Oc1c(C(Nc2ccccn2)c2ccc(OC3CCCC3)cc2)ccc2cccnc12` (configuration not stated)?
GPR151 activ: 0; MITF inh: -1; FBW7 activator: 0; TEAD-YAP block: 29

What do the screens show for `N#Cc1ccccc1S(=O)(=O)NCC(=O)Nc1ccc2c(c1)OCO2`?
GPR151 activ: 0; MITF inh: 4; FBW7 activator: 0; TEAD-YAP block: 44*

How did Cc1cccc(NC(=O)CSc2nc(C)cc(C)c2C#N)n1 do in these assays?
GPR151 activ: 0; MITF inh: -14; FBW7 activator: 0; TEAD-YAP block: 81*

Results for O=C1CC(NC2CCCC2)C(=O)N1c1ccc(Br)cc1 (configuration not stated) ?
GPR151 activ: 0; MITF inh: -4; FBW7 activator: 0; TEAD-YAP block: -8

What do the screens show for `O=C(CN1CCCCCC1)N/N=C/c1ccccc1Cl`?
GPR151 activ: 0; MITF inh: 22; FBW7 activator: 0; TEAD-YAP block: -1

What do the screens show for `OCC1CCCN1c1nc(NCc2cccnc2)c2ncn(-c3ccccc3)c2n1` (configuration not stated)?
GPR151 activ: 2; MITF inh: -2; FBW7 activator: 0; TEAD-YAP block: 44*

How did Oc1cccc(-c2nc3ccccc3s2)c1 do in these assays?
GPR151 activ: -4; MITF inh: -5; FBW7 activator: 0; TEAD-YAP block: 92*

Results for COc1ccccc1C(NC(=O)C(C)C)c1ccc2cccnc2c1O (configuration not stated) ?
GPR151 activ: -1; MITF inh: 23; FBW7 activator: -2; TEAD-YAP block: 73*

Results for Cc1[nH]c2c(C(=O)NCC3Cc4c(F)ccc(-c5ncccn5)c4O3)cccc2c1C (configuration not stated) ?
GPR151 activ: 2; MITF inh: 9; FBW7 activator: 0; TEAD-YAP block: 32*

What do the screens show for `COc1ccc(Nc2c(-c3ccc(C)cc3)c(=O)c2=O)cc1`?
GPR151 activ: 1; MITF inh: -8; FBW7 activator: 0; TEAD-YAP block: -5

Results for COc1ccc(S(=O)(=O)N2CCN(CC(=O)Nc3ccc(OC)c(OC)c3)CC2)cc1 ?
GPR151 activ: 0; MITF inh: -6; FBW7 activator: 0; TEAD-YAP block: 7

How did CCc1ccc(-c2cc(C(=O)Nn3cnnc3)c3ccccc3n2)cc1 do in these assays?
GPR151 activ: -3; MITF inh: 7; FBW7 activator: 0; TEAD-YAP block: 82*

What do the screens show for `CCOc1ccc(/C=N/NC(=O)c2cccs2)cc1`?
GPR151 activ: -5; MITF inh: 3; FBW7 activator: 0; TEAD-YAP block: -40

How did O=C(Nc1ccc(O)cc1)c1ccc(N2C(=O)c3cccc([N+](=O)[O-])c3C2=O)cc1 do in these assays?
GPR151 activ: -1; MITF inh: 2; FBW7 activator: 0; TEAD-YAP block: 35*

What do the screens show for `COc1ccc2c(c1)OCC(Cc1ccc(OC)c(OC(C)=O)c1)C2=O` (configuration not stated)?
GPR151 activ: 2; MITF inh: 13; FBW7 activator: 1; TEAD-YAP block: 52*

Results for COc1ccc(-c2nc3cc(N)ccc3o2)cc1Br ?
GPR151 activ: -1; MITF inh: -7; FBW7 activator: 0; TEAD-YAP block: -19
